# An excerpt weighted towards active compounds, which were near 19% of everything screened.
# Chronic BCR inh: inhibitors of chronic active B-cell receptor signaling | AID 493014 | ABC-DLBCL IkBa-CBG/CBR reporter, luminescence ratio, 4 h | 340,000 compounds, 0.05% hits | Potency, µM (doses to about 46.1 µM), for the others: top-dose activity change, negative = inhibition, actives largely listed as inhibitors; active = well fitted inhibition curve with a large enough effect in the signal ratio, with a control signal flat, not every such curve was filed as active; inconclusive = small, poorly fitted or top-dose-only effect, or effect the other way, or a change in a side signal; the % refers to the signal ratio;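 note: potency is the fitted concentration of half-maximal effect; plate controls were basal doxycycline-induced cells for no effect and cells given 10 µM MG132 for full effect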
#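 Cell line TMD8 (human ABC DLBCL), stably expressing tet-inducible CBG68-IkBa fusion and CBR; IMDM/0.5% FBS; cpd up to 46 uM; dox induction, 4 h, 37C/5% CO2; dual luminescence; green/red ratio; MG132 control.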
# MCF10A rereplic: inducers of DNA re-replication in MCF 10A breast cells | MCF 10A DNA re-replication, Hoechst nuclear intensity, 48 h | Potency, µM (highest dose often 46.1 µM), for inactives: at the top dose activity, positive = re-replication, hits mostly activators | 350,000 compounds, 2.9% hits; note: potency is the fitted concentration of half-maximal effect; % of control where 0% means no effect; nearly all actives have a fitted effect of over 50% in size
# TDP1 cell noCPT: qHTS for Inhibitors of human tyrosyl-DNA phosphodiesterase 1 (TDP1): qHTS in cells in absence of CPT. DT40 Tdp1-/- hTDP1 cells, no CPT, ATP luminescence, 48 h. Potency, µM (highest dose often 46.2 µM), for inactives: top-dose activity change, negative = growth inhibition, most hits filed as inhibitors. 420,000 compounds, 15% hits. AID 686978, 2013; note: potency is the fitted concentration of half-maximal effect; % is set by controls: 0 for no effect and ±100 for the full control effect; nearly all actives have a fitted effect of over 55% in size
#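 Camptothecin absent (DMSO only). Human TDP1-complemented DT40 knockout cells, 400 cells/well, 37 °C for minimum 48 hr; ATP measured via CellTiter-Glo, 30 min dark incubation, luminescence.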
# DT40 TDP1 CPT: DT40-hTDP1 cell growth loss with CPT; chicken DT40 Tdp1-/-;hTDP1 cells + 20 nM CPT, ATP luminescence, 48 h; Potency, µM (highest dose often 46.2 µM), without a hit: at the top dose activity change, negative = growth inhibition, actives largely listed as inhibitors; 420,000 compounds, 12% hits; AID 686979; note: potency is the fitted concentration of half-maximal effect; % is set by controls: 0 for no effect and ±100 for the full control effect; nearly all actives have a fitted effect of over 55% in size
#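 Chicken DT40 Tdp1-/- cells stably complemented with human TDP1 were seeded at 400 cells/well in medium containing 20 nM camptothecin, exposed to pin-transferred compounds, and grown at 37 °C for at least 48 hr. Viability was read as ATP luminescence.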
# SW480 rereplic: induces DNA re-replication in SW480 colon adenocarcinoma cells. Potency, µM (doses to about 46.1 µM), inactives show at the highest dose re-replication activation, usual class: activators. 340,000 compounds, 1.8% hits. SW480 DNA re-replication, Hoechst DNA content imaging, 48 h; note: potency is the fitted concentration of half-maximal effect; % of control where 0% means no effect; nearly all actives have a fitted effect of over 55% in size
#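 Treated cells incubate 48 hr (37 C, 5% CO2), are stained 40 min with Hoechst, and nuclear fluorescence is enumerated; a rise in nuclei with high DNA signal marks re-replication.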
# IL-1B inflam inh: blocks inflammasome-driven IL-1 beta release; THP-1 LPS/ATP IL-1B secretion, AlphaLISA, 16 h; active compounds read low; 360,000 compounds, 4.7% hits; activity change, % at 57.5 µM; in the data active = activity change below about -50%; inconclusive = mostly about -30% to -49%; note: % is set by controls: 0 for no effect and ±100 for the full control effect
#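 Secreted IL-1B measured by AlphaLISA bead assay after 16 h compound exposure of THP-1 cells; compounds (final up to 57.5 uM) added 1 h before LPS (250 ng/mL) and ATP (1.25 mM) stimulation; lower signal means less secretion.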
# Starred values were filed as active, the others as inactive; u = inconclusive; x = no result shown; [ ] = dose if it differs, or a comment. Unless noted, calls come from the whole dose curve; as a rule, active = well fitted curve in the direction sought with a large enough effect; inconclusive = small, poorly fitted or top-dose-only effect, or another doubt; inactive = no such curve, though single readings can be large; an effect the other way counts as inactive or inconclusive.
SMILES,Chronic BCR inh,MCF10A rereplic,TDP1 cell noCPT,DT40 TDP1 CPT,SW480 rereplic,IL-1B inflam inh
CN(CC(=O)Nc1ccc(Cl)c(C(F)(F)F)c1)C(=O)c1ccc(N2CCOCC2)c([N+](=O)[O-])c1,0%,u,26µM*,23µM*,-298%,u
Cc1ccc(OCC(=O)N2CC3(C)CC2CC(C)(C)C3)cc1 (configuration not stated),u,29%,u,u,4%,-7
O=C(NCCc1ccccc1)c1[nH]c(C(F)(F)F)nc1-c1ccccc1,x,x,u,-24%,x,5
COc1ccc(-c2ccc3[nH]c4c(c3c2)CCN2C[C@@H]([C@H](C)OC(=O)Nc3cc(Cl)cc(Cl)c3)[C@@H](N(C)C(=O)Nc3cc(Cl)cc(Cl)c3)C[C@@H]42)cc1,x,x,u,u,x,-18
Cc1ccc(-n2[nH]c(C)c(C=Nc3ccc4[nH]c(=O)[nH]c4c3)c2=O)cc1C,-2%,u,21µM*,u,u,-18
FC(F)(F)c1cnc(NNC(=S)Nc2ccc(Cl)cc2)c(Cl)c1,7%,15µM*,13µM*,10µM*,u,-99*
Cc1cc(=O)oc2c(C)c(OC(=O)c3ccco3)ccc12,x,16%,-21%,-18%,-6%,-14
Brc1ccc(-n2cc(-c3ccccc3)c3c(NN4CCOCC4)ncnc32)cc1,4%,u,u,18µM*,-1%,6
CCC(C)Sc1ccc([C@@H]2[C@@H]3C(=O)N(CC)C(=O)[C@@H]3[C@]3(C(=O)OC)CCCCN23)cc1 (some centres not stated),1%,-8%,21µM*,u,0%,1
CC(NS(=O)(=O)OCC(Cl)(Cl)Cl)c1ccc(Br)cc1 (configuration not stated),27%,15%,-26%,-13%,-1%,21
c1ccc(CC2CCN(c3nc4ccccc4n4nnnc34)CC2)cc1,u,u,u,-25%,-4%,17
COCCn1c(SCc2cc(C(C)=O)ccc2OC)nc2cc(Cl)ccc2c1=O,-7%,0%,1%,8%,-13%,-1
CCOC(=O)Cn1cc(/C=C(\C#N)C(=O)N2CCOCC2)c2ccccc21,u,-1%,-11%,0%,-1%,-95*
CC(=O)N1c2ccc(S(=O)(=O)N3CCCC3C(=O)Nc3cccc(F)c3)cc2CC1C (configuration not stated),12%,-5%,u,16µM*,18%,10
CCCCC(CC)CN=C(N)NC(N)=NCCCCCCN=C(N)NC(N)=NCC(CC)CCCC (configuration not stated),u,12µM*,9.2µM*,13µM*,u,-104*
CCN(CC)C(=O)/C(=C\c1ccc(Br)cc1)NC(=O)c1ccccc1OC,-2%,21%,15µM*,u,-1%,9
CCC(C)(C)c1ccc(Oc2ccc(N)cc2)cc1,8%,15µM*,u,-11%,18%,-12
CCOC(=O)C1(Cc2ccc(OC)cc2)CCN(C(=O)c2cc(C)on2)CC1,1%,14%,u,-26%,-2%,-10
FC(F)Sc1ccc(NC2=NCCCCC2)cc1,u,-2%,-22%,2%,-24%,-10
CC(C)c1nc2cc3ccccc3cc2[nH]1,u,u,-18%,-15%,21%,-53*
O=C1NC[C@@H](CCCCN2C[C@H](Cc3ccccc3)N(CCc3ccc(O)cc3)C(=O)C2=O)N(Cc2ccccc2)C1=O,x,x,4%,-7%,x,12
CCn1cc(Cl)c(C(=O)Nc2c(C)nn(Cc3c(F)c(F)c(F)c(F)c3F)c2C)n1,0%,-2%,u,15µM*,-4%,-8
COCCN(C(=O)c1ccc(N(C)S(=O)(=O)c2ccc(C)cc2)cc1)c1c(N)n(CC(C)C)c(=O)[nH]c1=O,x,10%,12%,-6%,-15%,-13
CC(C)(C)c1ccccc1OCCOCCN1CCCCCC1,1%,15%,15µM*,u,u,-62*
COc1ccc([N+](=O)[O-])cc1NCc1ccccc1,u,3%,u,u,1%,-89*
SMILES,Chronic BCR inh,MCF10A rereplic,TDP1 cell noCPT,DT40 TDP1 CPT,SW480 rereplic,IL-1B inflam inh
Cc1c(C(=O)NCCSCc2ccccc2)cccc1[N+](=O)[O-],10%,11%,-11%,-21%,4%,-57*
COc1ccc(N2C(=O)CSC23C(=O)Nc2ccccc23)cc1OC (configuration not stated),u,u,-10%,-5%,-3%,9
O=C(CC(c1ccccc1)c1ccccc1O)NCc1ccccc1Cl (configuration not stated),u,1%,16µM*,23µM*,0%,u
Cc1ccc2c(/C=C/c3ccc(N(C)C)cc3)ccnc2c1,x,x,u,11µM*,x,x
CSc1ncccc1C(=O)Nc1nccs1,-2%,0%,1%,4%,-2%,7
CCCCn1c(SCC(=O)N2CCOCC2)nc2ccccc2c1=O,15%,-5%,-10%,-21%,-18%,-1
Cc1cccc(C)c1-n1nnnc1C(c1cccc2ccccc12)N1CCN(C/C=C/c2ccccc2)CC1 (configuration not stated),x,x,5.8µM*,4.6µM*,x,-11
CCOC(=O)C1CCCCN1C(=O)c1cc2ccc(OC)cc2c2cc(OC)c(OC)cc12 (configuration not stated),x,u,18µM*,u,-4%[9.22 µM],21
CCC(CC)C(=O)Nc1nnc(S(=O)(=O)N(C)c2cc(C)cc(C)c2)s1,x,x,u,-24%,x,x
Cc1cccc(C(=O)NC(C(=O)Nc2nc(-c3ccccn3)cs2)C(C)C)c1 (configuration not stated),u,17%,12µM*,13µM*,-4%,86
O=C(NCCCn1ccnc1)c1nn2c(C(F)(F)F)cc(-c3ccccc3)nc2c1Cl,0%,-1%,u,-14%,6.5µM*,u
COc1ccc(-c2nc(-c3cccnc3)no2)cc1,u,3%,16µM*,u,u,0
O=C(NCC1CCCO1)c1cccc(NS(=O)(=O)c2ccc(Br)cc2)c1 (configuration not stated),2%,u,u,-3%,-83%,10
Oc1cc(O)cc(-c2cc3ccc(O)cc3o2)c1,x,-27%,u,-2%,-6%,u
